# Data published in article PMC11062922 (Nature Chemical Biology, 2023).
# Like-named read-outs stand apart in the source and are kept apart here.
# Columns and labels:
# [1] = system: LATS1; settings: read-out: apparent Kd, n = 1
# [2] = system: MAP2K2; settings: read-out: apparent Kd, n = 1
substance,measurement,setting,value
Lestaurtinib,potency estimated from few doses,"[1]; compound concentrations:100 nM and 1000 nM (sheet 'Lestaurtinib' of Supplementary Table 1),run:Lestaurtinib_02624_R1,Plate:MR020",25.8 nM
same,potency estimated from few doses,"[1]; compound concentrations:100 nM and 1000 nM (sheet 'Lestaurtinib' of Supplementary Table 1),run:Lestaurtinib_02624_R2,Plate:MR020",40.9 nM
same,potency estimated from few doses,"[1]; compound concentrations:100 nM and 1000 nM (sheet 'Lestaurtinib' of Supplementary Table 1),run:Lestaurtinib_02624_R3,Plate:MR020",38.9 nM
same,potency estimated from few doses,"[1]; compound concentrations:100 nM and 1000 nM (sheet 'Lestaurtinib' of Supplementary Table 1),run:Lestaurtinib_02724_R1,Plate:MR021",13.4 nM
same,potency estimated from few doses,"[1]; compound concentrations:100 nM and 1000 nM (sheet 'Lestaurtinib' of Supplementary Table 1),run:Lestaurtinib_02724_R3,Plate:MR021",13.2 nM
same,potency estimated from few doses,"[1]; compound concentrations:100 nM and 1000 nM (sheet 'Lestaurtinib' of Supplementary Table 1),run:Lestaurtinib_02741_R2,Plate:MR023",27 nM
same,potency estimated from few doses,"[1]; compound concentrations:100 nM and 1000 nM (sheet 'Lestaurtinib' of Supplementary Table 1),run:Lestaurtinib_02748_R1,Plate:MR024",36.2 nM
same,potency estimated from few doses,"[1]; compound concentrations:100 nM and 1000 nM (sheet 'Lestaurtinib' of Supplementary Table 1),run:Lestaurtinib_02748_R3,Plate:MR024",56.4 nM
same,potency estimated from few doses,"[1]; compound concentrations:100 nM and 1000 nM (sheet 'Lestaurtinib' of Supplementary Table 1),run:Lestaurtinib_02752_R1,Plate:MR025",27.3 nM
same,potency estimated from few doses,"[1]; compound concentrations:100 nM and 1000 nM (sheet 'Lestaurtinib' of Supplementary Table 1),run:Lestaurtinib_02752_R2,Plate:MR025",32.9 nM
same,potency estimated from few doses,"[1]; compound concentrations:100 nM and 1000 nM (sheet 'Lestaurtinib' of Supplementary Table 1),run:Lestaurtinib_02752_R3,Plate:MR025",52.3 nM
same,potency estimated from few doses,"[1]; compound concentrations:100 nM and 1000 nM (sheet 'Lestaurtinib' of Supplementary Table 1),run:Lestaurtinib_02765_R1,Plate:MR026",40.4 nM
same,potency estimated from few doses,"[1]; compound concentrations:100 nM and 1000 nM (sheet 'Lestaurtinib' of Supplementary Table 1),run:Lestaurtinib_02765_R2,Plate:MR026",48.6 nM
same,potency estimated from few doses,"[1]; compound concentrations:100 nM and 1000 nM (sheet 'Lestaurtinib' of Supplementary Table 1),run:Lestaurtinib_02765_R3,Plate:MR026",66.7 nM
same,potency estimated from few doses,"[1]; compound concentrations:100 nM and 1000 nM (sheet 'Lestaurtinib' of Supplementary Table 1),run:Lestaurtinib_02768_R1,Plate:MR028",31.7 nM
same,potency estimated from few doses,"[1]; compound concentrations:100 nM and 1000 nM (sheet 'Lestaurtinib' of Supplementary Table 1),run:Lestaurtinib_02795_R1,Plate:MR022",15.1 nM
same,potency estimated from few doses,"[1]; compound concentrations:100 nM and 1000 nM (sheet 'Lestaurtinib' of Supplementary Table 1),run:Lestaurtinib_02795_R3,Plate:MR022",46.9 nM
same,potency estimated from few doses,"[1]; compound concentrations:100 nM and 1000 nM (sheet 'Lestaurtinib' of Supplementary Table 1),run:Lestaurtinib_02802_R1,Plate:MR029",38.6 nM
same,potency estimated from few doses,"[1]; compound concentrations:100 nM and 1000 nM (sheet 'Lestaurtinib' of Supplementary Table 1),run:Lestaurtinib_02802_R2,Plate:MR029",26 nM
same,potency estimated from few doses,"[1]; compound concentrations:100 nM and 1000 nM (sheet 'Lestaurtinib' of Supplementary Table 1),run:Lestaurtinib_02896_R1,Plate:MR030",15.1 nM
same,potency estimated from few doses,"[1]; compound concentrations:100 nM and 1000 nM (sheet 'Lestaurtinib' of Supplementary Table 1),run:Lestaurtinib_02896_R2,Plate:MR030",27.9 nM
same,potency estimated from few doses,"[1]; compound concentrations:100 nM and 1000 nM (sheet 'Lestaurtinib' of Supplementary Table 1),run:Lestaurtinib_03172_R1,Plate:MR031",40.9 nM
same,potency estimated from few doses,"[1]; compound concentrations:100 nM and 1000 nM (sheet 'Lestaurtinib' of Supplementary Table 1),run:Lestaurtinib_03172_R2,Plate:MR031",32.7 nM
same,potency estimated from few doses,"[1]; compound concentrations:100 nM and 1000 nM (sheet 'Lestaurtinib' of Supplementary Table 1),run:Lestaurtinib_03172_R3,Plate:MR031",30.1 nM
same,potency estimated from few doses,"[1]; compound concentrations:100 nM and 1000 nM (sheet 'Lestaurtinib' of Supplementary Table 1),run:Lestaurtinib_03252_R1,Plate:MR032",41.1 nM
same,potency estimated from few doses,"[1]; compound concentrations:100 nM and 1000 nM (sheet 'Lestaurtinib' of Supplementary Table 1),run:Lestaurtinib_03260_R2,Plate:MR033",66 nM
same,potency estimated from few doses,"[1]; compound concentrations:100 nM and 1000 nM (sheet 'Lestaurtinib' of Supplementary Table 1),run:Lestaurtinib_03260_R3,Plate:MR033",57.8 nM
same,potency estimated from few doses,"[2]; compound concentrations:100 nM and 1000 nM (sheet 'Lestaurtinib' of Supplementary Table 1),run:Lestaurtinib_02339_R1,Plate:MR001",1930 nM
same,potency estimated from few doses,"[2]; compound concentrations:100 nM and 1000 nM (sheet 'Lestaurtinib' of Supplementary Table 1),run:Lestaurtinib_02339_R2,Plate:MR001",822 nM
same,potency estimated from few doses,"[2]; compound concentrations:100 nM and 1000 nM (sheet 'Lestaurtinib' of Supplementary Table 1),run:Lestaurtinib_02339_R3,Plate:MR001",836 nM
same,potency estimated from few doses,"[2]; compound concentrations:100 nM and 1000 nM (sheet 'Lestaurtinib' of Supplementary Table 1),run:Lestaurtinib_02364_R1,Plate:MR002",1210 nM
same,potency estimated from few doses,"[2]; compound concentrations:100 nM and 1000 nM (sheet 'Lestaurtinib' of Supplementary Table 1),run:Lestaurtinib_02364_R2,Plate:MR002",1670 nM
same,potency estimated from few doses,"[2]; compound concentrations:100 nM and 1000 nM (sheet 'Lestaurtinib' of Supplementary Table 1),run:Lestaurtinib_02367_R1,Plate:MR003",557 nM
same,potency estimated from few doses,"[2]; compound concentrations:100 nM and 1000 nM (sheet 'Lestaurtinib' of Supplementary Table 1),run:Lestaurtinib_02367_R2,Plate:MR003",665 nM
same,potency estimated from few doses,"[2]; compound concentrations:100 nM and 1000 nM (sheet 'Lestaurtinib' of Supplementary Table 1),run:Lestaurtinib_02367_R3,Plate:MR003",2220 nM
same,potency estimated from few doses,"[2]; compound concentrations:100 nM and 1000 nM (sheet 'Lestaurtinib' of Supplementary Table 1),run:Lestaurtinib_02407_R1,Plate:MR005",96.3 nM
